Most compounds without a hit are left out; they make up all but 5% or so of the library.
SENP6 block: SENP6 protease inhibition; Q9GZR1; Recombinant SENP6 catalytic domain, aminoluciferin luminescence; inhibition, % at 10 µM; hit rate 1.8% among 330,000; AID 2599;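 active = inhibition above about 50% at the single tested dose, limit read from the data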
SENP8 block-1: SENP8 protease inhibition | Q96LD8 | purified SENP8, Z-RLRGG-aminoluciferin cleavage, luminescence | inhibition, % at 10 µM | hit rate 1.2% among 330,000; in the data active = inhibition above about 50%
Target sequence (Q96LD8 whole entry, looked up): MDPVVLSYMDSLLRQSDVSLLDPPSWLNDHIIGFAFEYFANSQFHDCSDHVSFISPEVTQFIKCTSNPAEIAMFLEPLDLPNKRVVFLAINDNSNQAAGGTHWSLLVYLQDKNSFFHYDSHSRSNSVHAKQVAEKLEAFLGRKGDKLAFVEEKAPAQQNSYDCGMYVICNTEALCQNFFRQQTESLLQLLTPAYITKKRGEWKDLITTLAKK
AHR activator: activates the human aryl hydrocarbon receptor. P35869. AHR-responsive luciferase reporter cells, luminescence. activation, % at 5 µM. hit rate 2.5% among 320,000. AID 2796; in the data active = activation above about 47%
EBI2 block: EBI2 (human) antagonism. hit rate 0.81% among 360,000. AID 651636. P32249. EBI2 beta-arrestin recruitment, luminescence, 7a,25-OHC stimulated. inhibition, % at 5 µM; in the data active = inhibition above about 38%;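 also: enzyme fragment complementation signal reports receptor beta-arrestin coupling in cells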
Target sequence (P32249 whole entry, looked up, the tested form may be a part): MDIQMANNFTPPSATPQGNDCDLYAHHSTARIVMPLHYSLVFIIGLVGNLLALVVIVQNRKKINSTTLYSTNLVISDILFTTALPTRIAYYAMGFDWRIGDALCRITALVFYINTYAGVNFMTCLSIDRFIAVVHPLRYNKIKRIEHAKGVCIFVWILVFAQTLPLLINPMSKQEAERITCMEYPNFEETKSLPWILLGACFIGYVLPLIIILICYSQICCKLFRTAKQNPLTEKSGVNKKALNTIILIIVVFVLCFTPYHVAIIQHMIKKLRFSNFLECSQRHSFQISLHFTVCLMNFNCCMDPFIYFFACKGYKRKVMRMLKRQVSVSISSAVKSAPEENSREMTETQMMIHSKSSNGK
SENP8 block-2: blocks human SENP8 cleavage of Nedd8 substrate. Q96LD8. recombinant SENP8, Nedd8 substrate fluorescence. inhibition, % at 20 µM. hit rate 0.64% among 360,000. AID 602440; in the data active = inhibition mostly above about 40%, no sharp cut-off; inactive = mostly below about 27%
SENP7 block: SENP7 protease inhibition; Q9BQF6; recombinant SENP7, Z-RLRGG-aminoluciferin luminescence, 40 min; inhibition, % at 5 µM; hit rate 1.5% among 330,000; AID 434973;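 active = inhibition above about 50% at the single test dose, limit read from the data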
Large screens that a line does not name were inactive.

CCCCCCOc1ccc(/C=N/NC(=O)C2CC2)cc1	none (no result: AHR activator)
Cn1c(Cl)c(C(=O)Nc2ccc(Cl)cc2)c2ccccc21	AHR activator 57
CCOc1ccc(S(=O)(=O)N2CCN(Cc3ccc4c(c3)OCO4)CC2)cc1C	none
Cn1cc(/C=C2\SC(=O)NC2=S)c2ccccc21	AHR activator 47.2
CCOc1ccc2nc(/N=C/c3c(C)[nH]n(-c4ccccc4)c3=O)sc2c1	none
O=[N+]([O-])c1ccc2nc(-c3ccc(Cl)cc3)n(OCc3ccccc3)c2c1	SENP6 block 74.5, SENP7 block 59.8
C=CCn1cccc(C(=O)Nc2ccc(C)c(C)c2)c1=O	none
O=C1OC(Cc2ccccn2)C(=O)C1=C1SCCS1 (stereo unspecified)	AHR activator 60
Cc1nn(-c2ccccc2)c(C)c1/C=N/NC(=O)c1cc(-c2ccccc2)n[nH]1	AHR activator 47.7
Cn1cnc2cc(NCc3ccc(Cl)cc3)ccc21	AHR activator 55.9
CCOC(=O)C1=C(Cc2ccc(Cl)cc2)C(=O)c2ccccc2C1=O	AHR activator 86
Cc1ccc(NC(=O)Nc2cccc(Cl)c2)c(C(=O)O)c1	SENP8 block-1 72.8, SENP7 block 69.1
CS(=O)(=O)c1ccc2nc(NC(=O)CCN3C(=O)c4ccccc4C3=O)sc2c1	none
Cc1cccc(NC(=O)c2cnc3sccn3c2=O)c1	AHR activator 67.7
C[C@H](NC(=O)c1ccco1)C(=O)OCC(=O)N1CC(=O)Nc2ccccc21	none
O=C(O)COn1c(-c2ccc(Cl)cc2)nc2ccc(Cl)cc21	AHR activator 66.9
CCOC(=O)[C@]12CCCC=C1N(Cc1ccc(Cl)cc1Cl)C(=O)[C@H](CC(=O)N1CCOCC1)C2	none (no result: SENP6 block, SENP8 block-1, AHR activator, SENP7 block)
Cc1ccc(-n2nc(C)c3c2OC(N)=C(C#N)C3c2ccccc2F)cc1 (stereo unspecified)	AHR activator 66
CCCC(=O)OC1CCS(=O)(=O)c2sccc21 (stereo unspecified)	none
Cc1cc2nc(-c3ccc(SCc4ccccn4)nc3)[nH]c2cc1C	AHR activator 48.5
COc1ccc(C2SCCN2S(=O)(=O)c2ccc(F)cc2)cc1OC (stereo unspecified)	none
COc1cccc(/C=N/N=C(\N)c2nonc2N)c1O	SENP7 block 78.3
Cc1cc(C)cc(C(=O)Nc2nc3ccccc3[nH]2)c1	AHR activator 56.8
COc1cc(/C=C2/SC(=S)N(CC(=O)Nc3cccnc3)C2=O)cc(OC)c1OC	AHR activator 51.5
C=CCn1c(=O)c(C(=O)NCCc2ccc(Cl)cc2)c(O)c2cc(OC)c(OC)cc21	none
N#Cc1cccnc1Nc1cccc(Cl)c1	AHR activator 77.1
COc1ccc(NC(=O)C(c2ccnc3ccccc23)n2c(=O)c(-c3ccccc3)nc3ccccc32)cc1 (stereo unspecified)	none (no result: SENP6 block, SENP8 block-1, AHR activator, SENP7 block)
CN(C)C(=C(C#N)C#N)N1CCN(c2ccc(Cl)c(Cl)c2)CC1	AHR activator 62
CCCCCCCCN1C(=O)[C@H](CC(=O)NCC2CCCCC2)C[C@@]2(C(=O)OC)CCCCC=C12	none (no result: SENP6 block, SENP8 block-1, AHR activator, SENP7 block)
O=C(NC(=S)NCCc1ccccc1)c1ccccc1F	AHR activator 74.5
CCOC(=O)N1CCN(C(=O)/C(=C/c2cccs2)NC(=O)c2cccs2)CC1	none
CC(C)(C)c1ccc(/C=C2\Oc3cc(O)ccc3C2=O)cc1	none
Cn1cc(/C=C2\SC(=S)N(NC(=O)c3ccccc3Cl)C2=O)c2ccccc21	SENP8 block-2 43.9 (no result: SENP6 block, SENP8 block-1, SENP7 block)
COc1ccc(C(NC(=O)C2CCN(CCCOc3ccccc3)CC2)c2cccs2)cc1 (stereo unspecified)	none (no result: SENP6 block, SENP8 block-1, AHR activator, SENP7 block)
Cc1cccc(C(C)C)c1NC(=O)COC(=O)CN1C(=O)C2CC=CCC2C1=O (stereo unspecified)	none
Clc1nc(NC2CCCCC2)c2cn[nH]c2n1	none (no result: SENP6 block, SENP8 block-1, AHR activator, SENP7 block)
COc1cc2c(C#N)c(N3CCOCC3)nc(N)c2c(N)n1	none
COc1ccccc1/C=N\N=C(\N)c1ccccn1	AHR activator 71.3
Cc1ccc(N(C(=O)c2snc(C(N)=O)c2N)C(C(=O)NCC2CCCO2)c2ccc(C)o2)c(C)c1 (stereo unspecified)	none
CC(C)(C)c1ccc(S(=O)(=O)NNC(=O)c2cc3ccccc3[nH]2)cc1	AHR activator 74.3
O=C1Cc2ccccc2N1c1c(Cl)cccc1Cl	none
Cc1nn(-c2ccccc2)c(C)c1/C=N/NC(=O)c1cc(-c2cccc3ccccc23)n[nH]1	none
N/C(Cc1nc(-c2ccc(Br)cc2)cs1)=N\O	AHR activator 53.7
O=C(c1ccc(Cl)nc1)c1cccs1	AHR activator 54 (no result: EBI2 block, SENP8 block-2)
COc1ccc(NC(=O)/C(Cl)=C(/Cl)S(=O)Cc2ccc(Cl)cc2)cn1 (stereo unspecified)	EBI2 block 71 (no result: AHR activator)
CCN1C(=S)N[C@@H](c2cccs2)C(C(=O)OC)=C1C	none
COc1cccc(/C=N/Nc2nc(Nc3ccc([N+](=O)[O-])cc3)nc(N3CCCC3)n2)c1O	AHR activator 47.5
C=CCn1cccc(C(=O)Nc2cc(OC)ccc2OC)c1=O	AHR activator 59.6
COc1cccc(NC(=O)c2ccccc2NC(=O)c2ccncc2)c1	AHR activator 55
COC(=O)c1sc(NC(=O)COc2ccccc2)nc1C	none
Cc1ccc(O)c(NC(=O)C2=CC(c3cccs3)=NS(=O)(=O)N2C)c1	AHR activator 52.0
CCc1ccc(NC(=S)NNC(=O)c2ccccc2OC(F)F)cc1	AHR activator 49.2 (no result: EBI2 block, SENP8 block-2)
Cc1ccc([N+](=O)[O-])cc1N/C=C/C(=O)c1ccco1	none
COc1c2ccoc2c(OC[C@@H](O)C(C)(C)O)c2oc(=O)ccc12	AHR activator 50
COc1ccc(C2NC(=O)c3ccccc3N2)cc1OC (stereo unspecified)	AHR activator 47.5
Cc1c(N=C2N=C(NC(=O)NC(C)(C)C)c3ccccc32)c(=O)n(-c2ccccc2)n1C	none
CCOC(=O)c1c2n(c3ccc(OC(C)=O)cc13)CCC2	AHR activator 48.3
CCN(C(=O)c1cnc(NC(C)C)cc1C(F)(F)F)c1ccc(Cl)cc1Cl	none
CC(C)c1ccc2[nH]c(O)c(N=NC(=S)NCCc3ccccc3)c2c1	none
O=C(CCC(=O)N1CCCCCC1)NCc1ccc(F)cc1	none
COc1ccc(S(=O)(=O)N(CC(=O)Nc2ccc3c(c2)OCO3)c2ccccc2OC)cc1	AHR activator 47
COc1ccc(N=Nc2c(N)nn(C)c2N)cc1	SENP8 block-2 51.3 (no result: SENP6 block, SENP8 block-1, AHR activator, SENP7 block)
Cc1cc(C)nc(Nc2ncc(O)n2-c2ccc(C)c(Cl)c2)n1	AHR activator 57
O=C(O)CCNc1cc(N2CCN(C(=O)c3ccco3)CC2)c2noc3c2c1C(=O)c1ccccc1-3	SENP6 block 51, AHR activator 57, SENP8 block-2 70
Cc1ccc(S(=O)(=O)N2CCCCC2)cc1NS(=O)(=O)c1ccc(Cl)c(C(=O)O)c1	none (no result: AHR activator)
Cc1cc(C)cc(OCc2ccc(C(=O)NN)o2)c1	AHR activator 79
CN(CCc1ccccc1)C(=O)c1ccc(NC(=O)Cc2ccc(NC(=O)C3CCCN(C(=O)CCc4ccccc4)C3)cc2)cc1 (stereo unspecified)	none (no result: SENP6 block, SENP8 block-1, AHR activator, SENP7 block)
Cc1c(NC(=S)N/N=C/c2ccc([N+](=O)[O-])cc2O)c(=O)n(-c2ccccc2)n1C	SENP8 block-2 40.1
